Test results reported in the antibiotic and cytotoxicity screens of Wong et al. (2023).
The whole screen tested about 39,000 compounds, of which about 3,300 (8.5%) were called active. The entries come from a sample that favours actives as a whole.

These compounds were tested on HepG2 (assay: cytotoxicity call (relative viability < 0.9)). Settings: 10 µM.
For `C[C@@H]1CN([C@H](C)CO)C(=O)c2cccc(NC(=O)c3cnccn3)c2O[C@@H]1CN(C)S(=O)(=O)c1ccccc1`, the cytotoxicity call was “inactive”.
With `C[C@@H]1CN([C@H](C)CO)C(=O)c2cccc(NC(=O)c3ccncc3)c2O[C@@H]1CN(C)Cc1ccc2c(c1)OCO2` the cytotoxicity call was “inactive”.
For `C[C@@H]1CCCCO[C@@H](CN(C)Cc2ccc(F)cc2)[C@H](C)CN([C@@H](C)CO)C(=O)c2cc(NC(=O)Nc3ccccc3)ccc2O1`, the cytotoxicity call was “inactive”.
With `C[C@@H]1CN([C@@H](C)CO)C(=O)c2cc(NC(=O)Nc3ccc(F)cc3)ccc2O[C@@H](C)CCCCO[C@@H]1CN(C)S(=O)(=O)c1ccc(Cl)cc1` the cytotoxicity call was “inactive”.
In the case of `COc1ccc(S(=O)(=O)Nc2ccc3c(c2)C(=O)N([C@@H](C)CO)C[C@H](C)[C@H](CN(C)CC2CCCCC2)OCCCC[C@H](C)O3)cc1`, the cytotoxicity call is reported as “inactive”.
With `CN(C)CCCOc1nn(Cc2ccccc2)c2ccccc12.Cl` the cytotoxicity call was “active”.
`CC[C@H](C)[C@H]1O[C@]2(C=C[C@@H]1C)C[C@@H]1C[C@@H](C/C=C(\C)[C@@H](O[C@H]3C[C@H](OC)[C@@H](O[C@H]4C[C@H](OC)[C@@H](NC(C)=O)[C@H](C)O4)[C@H](C)O3)[C@@H](C)/C=C/C=C3\CO[C@@H]4[C@H](O)C(C)=C[C@@H](C(=O)O1)[C@]34O)O2` was tested, and the cytotoxicity call was “active”.
With `C[C@H](CO)N1C[C@H](C)[C@@H](CN(C)Cc2ccc(C(=O)O)cc2)Oc2c(NC(=O)c3cnccn3)cccc2C1=O` the cytotoxicity call was “inactive”.
With `N#Cc1c(Oc2ccc(F)c(NC(=O)Cc3cccc(C(F)(F)F)c3)c2)ccc2nc(NC(=O)C3CC3)sc12` the cytotoxicity call was “active”.
For `C[C@@H]1CCCCO[C@H](CN(C)C(=O)Nc2ccc(C(F)(F)F)cc2)[C@@H](C)CN([C@H](C)CO)C(=O)c2cc(NC(=O)Nc3ccccc3)ccc2O1`, the cytotoxicity call was “inactive”.
For `O=C(C[C@@H]1C[C@H]2c3cc(NC(=O)c4ccc5c(c4)OCO5)ccc3O[C@H]2[C@H](CO)O1)NCCc1ccccc1`, the cytotoxicity call was “inactive”.
In the case of `CCCCN1CC=C[C@@]23O[C@@H]4C=CCCOC(=O)[C@@H]4[C@H]2C(=O)N([C@@H](C)CO)[C@@H]3C1=O`, the cytotoxicity call is reported as “inactive”.
For `Cc1cc(C(=O)N2CCCC[C@@H]2CCOc2cccc(CN(C)Cc3cccc4cccnc34)c2)c(=O)[nH]c1C`, the cytotoxicity call was “inactive”.
With `COc1ccc2c3c(n(c2c1)C)[C@H](CO)N(C[C@]13CN(CC2CCOCC2)C1)C(=O)c1ccc(cc1)F` the cytotoxicity call was “inactive”.
In the case of `C=CCOC(=O)[C@H]1[C@@H]2C(=O)O[C@@H](c3ccccc3)[C@@H](c3ccccc3)N2[C@@H](c2ccc(OCCOC(=O)[C@@H]3C[C@@H]4C(=O)NCC(=O)N4[C@@H]3c3cccc(OCCO)c3)cc2)[C@]12C(=O)Nc1ccccc12`, the cytotoxicity call is reported as “inactive”.
In the case of `COc1cccc(S(=O)(=O)N2[C@@H]3CC[C@@H](C3)[C@H]2c2nc3cccc(OCc4ccc(F)cc4)c3[nH]2)c1`, the cytotoxicity call is reported as “active”.
For `C=C1C[C@]23CC[C@@H]4[C@@](C)(CCC[C@@]4(C)C(=O)O)[C@H]2CC[C@H]1C3`, the cytotoxicity call was “active”.
